35 compounds from PubChem BioAssay (Tox21) can be followed below.

Inconclusive results are not listed. Entries that show only a call come without a potency. Unmarked numbers belong to inactive results. Activity calls are given as the source filed them. Unless noted, calls come from the whole dose curve; as a rule, active = well fitted cell-killing curve with a large enough effect in the repeat runs; inconclusive = weak or mixed curves; inactive = flat fitted curve, though single readings scatter.
Potency is the fitted concentration of half-maximal effect.

The first experiment can be described thus: qHTS assay to identify small molecule agonists of the progesterone receptor (PR) signaling pathway - cell viability counter screen (AID 1346799; calls by dose curve; note: nearly all actives have a fitted effect of over 45% in size). To be noted: PR-UAS-bla HEK293T viability, CellTiter-Glo luminescence, 16 h; series mostly up to 92.4 µM. In a few lines:
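Cells (PR-UAS-bla HEK293T) are plated at 3,000/well in 2% charcoal-stripped FBS medium, rested 6 hr, dosed and incubated 16 hr at 37C. CellTiter-Glo is then added and luminescence measured after 30 min at room temperature.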
(In general: qHTS replaces the single test concentration by a dilution series.)
With `CCC(N)(CO)CO`, the Potency entry was “inactive”.
Still for that read-out and setting: as for `COc1cc(-c2nc(NC(=O)c3cc4cc(C)cc(C)c4n3CC(=O)O)sc2CCC2CCCCC2)c(OC)cc1Cl`, the figure is 11.2 µM (active).
Same read-out and setting: as for `CSc1ccc(/C=C2/C(C)=C(CC(=O)O)c3cc(F)ccc32)cc1`, the entry is “inactive”; as for `O=C1C=CC(=O)N1c1ccc(Cc2ccc(N3C(=O)C=CC3=O)cc2)cc1`, “inactive”; as for `CN(C)[C@@H]1C(=O)C(C(N)=O)=C(O)[C@@]2(O)C(=O)C3=C(O)c4c(O)cccc4C[C@H]3C[C@@H]12`, “inactive”.
For the compound `Cc1nc(-c2ccc3c(c2)CCN(CCC2CCC(NC(=O)/C=C/c4ccc(F)cc4)CC2)CC3)no1` (centres undefined), the Potency result is “inactive”.
Turning to `CC(C)n1nc(-c2cc3cc(O)ccc3[nH]2)c2c(N)ncnc21`, the Potency entry was “inactive”.
The same measure, in the same setting: the value for `O=[N+]([O-])c1cc(Cl)c(Cl)c(Cl)c1Cl` was “inactive”.
Take `CCCCCCCCn1sc(Cl)c(Cl)c1=O`: the Potency result was “inactive”.
In the case of `O=C1c2ccccc2Cc2ccccc21`, the Potency entry is “inactive”.
Still for that read-out and setting: as for `CCC(CN)=C(c1ccccc1)c1ccccc1`, the entry is “inactive”; as for `O=c1[nH]cnc2nc[nH]c12`, “inactive”; as for `C[C@@H](NCCCc1cccc(C(F)(F)F)c1)c1cccc2ccccc12`, 23.7 µM (active).
For `Oc1cccc2cc3cccc(O)c3c(O)c12`, the Potency result was “inactive”.
Still for that read-out and setting: the value for `O=C(O)c1c(Cl)cccc1Cl` was “inactive”; that for `CCCCCCCC(=O)[O-].CCCCCCCC(=O)[O-].[Zn+2]` was “inactive”; that for `CC(C)(C)CC(C)(C)c1ccc(OCCOCC[N+](C)(C)Cc2ccccc2)cc1` was 48.5 µM (active).
The same measure, in the same setting: as for `CCC(C)(C)C1CCCCC1OC(C)=O` (centres undefined), the entry is “inactive”; as for `CSc1ccc(C(=O)c2[nH]c(=O)[nH]c2C)cc1`, “inactive”.
As for `CC(NN)c1ccccc1` (centres undefined), the activity change, negative = cytotoxicity is -7.08% [at 19 µM].
In the case of `CC(C)=CCOc1ccc(/C=C/C(=O)c2ccc(OCC=C(C)C)cc2OCC(=O)O)cc1`, the Potency result is “inactive”.
For the compound `N#CSc1ccc(N)c([N+](=O)[O-])c1`, the Potency entry is “inactive”.
On to `O=C(c1ccc(F)cc1)C1CCN(CCn2c(=O)[nH]c3ccccc3c2=O)CC1`, for which the Potency result is “inactive”.
The same measure, in the same setting: the value for `CCCCCCCCCCCCCCCC[N+](C)(C)CCN(Cc1ccc(OC)cc1)c1ncccn1` was 21.1 µM (active); that for `O=C(O)c1cc(O)c2c(c1)C(=O)c1cccc(O)c1C2=O` was “inactive”.

The next experiment in a line: qHTS assay to identify small molecule antagonists of the TGF-beta/Smad signaling pathway - cell viability counter screen (AID 1346824). Note: nearly all actives have a fitted effect of over 50% in size. To be noted: SBE-bla HEK293T viability, CellTiter-Glo luminescence; series mostly up to 76.8 µM. Summed up:
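Cytotoxicity counter-screen run in the same wells as the beta-lactamase Smad reporter read: CellTiter-Glo luminescence after 30 min at room temperature. HEK 293T SBE-bla cells had 5 hr compound exposure at 37 C with TGF-beta1 (0.25 ng/mL stock).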
In the case of `CCC(N)(CO)CO`, the Potency result is “inactive”.
Same read-out and setting: as for `O=C(OCC1CO1)C1CCCCC1C(=O)OCC1CO1` (centres undefined), the entry is “inactive”.
As to `CSc1ccc(/C=C2/C(C)=C(CC(=O)O)c3cc(F)ccc32)cc1`, the Potency entry is “inactive”.
Same read-out and setting: the value for `O=C1C=CC(=O)N1c1ccc(Cc2ccc(N3C(=O)C=CC3=O)cc2)cc1` was “inactive”; that for `CN(C)[C@@H]1C(=O)C(C(N)=O)=C(O)[C@@]2(O)C(=O)C3=C(O)c4c(O)cccc4C[C@H]3C[C@@H]12` was “inactive”; that for `Cc1nc(-c2ccc3c(c2)CCN(CCC2CCC(NC(=O)/C=C/c4ccc(F)cc4)CC2)CC3)no1` (centres undefined) was “inactive”.
The same measure, in the same setting: as for `CC(C)n1nc(-c2cc3cc(O)ccc3[nH]2)c2c(N)ncnc21`, the entry is “inactive”; as for `Fc1ccc([C@@H]2CCNC[C@H]2COc2ccc3c(c2)OCO3)cc1`, “inactive”; as for `O=[N+]([O-])c1cc(Cl)c(Cl)c(Cl)c1Cl`, “inactive”.
With `CCCCCCCCn1sc(Cl)c(Cl)c1=O`, the Potency is 21.9 µM (active).
Same read-out and setting: the value for `O=C(Oc1ccccc1)c1ccccc1C(=O)Oc1ccccc1` was “inactive”; that for `O=C1c2ccccc2Cc2ccccc21` was “inactive”.
Still for that read-out and setting: the value for `CCC(CN)=C(c1ccccc1)c1ccccc1` was “inactive”.
In the case of `O=c1[nH]cnc2nc[nH]c12`, the Potency result is “inactive”.
The same measure, in the same setting: as for `Nc1cc(C(F)(F)F)ccc1S`, the entry is “inactive”; as for `Oc1cccc2cc3cccc(O)c3c(O)c12`, “inactive”; as for `O=C(O)c1c(Cl)cccc1Cl`, “inactive”.
The same measure, in the same setting: as for `CCCCCCCC(=O)[O-].CCCCCCCC(=O)[O-].[Zn+2]`, the entry is “inactive”; as for `Cc1oc(-c2ccccc2)nc1CCC(=O)c1ccc(CC2SC(=O)NC2=O)cc1` (centres undefined), “inactive”.
The same measure, in the same setting: as for `COc1c(C)c2c(c(O)c1C/C=C(\C)CCC(=O)O)C(=O)OC2`, the entry is “inactive”; as for `CC(C)(C)CC(C)(C)c1ccc(OCCOCC[N+](C)(C)Cc2ccccc2)cc1`, 48.9 µM (active); as for `CCC(C)(C)C1CCCCC1OC(C)=O` (centres undefined), “inactive”.
For the compound `Cn1cc(C(=O)[C@@H]2CCc3nc[nH]c3C2)c2ccccc21`, the Potency entry is “inactive”.
The same measure, in the same setting: the value for `CSc1ccc(C(=O)c2[nH]c(=O)[nH]c2C)cc1` was “inactive”; that for `C[n+]1ccn(Cc2ccccc2)c1` was “inactive”.
`CC(NN)c1ccccc1` (centres undefined): the viability change, negative = cytotoxic is 2.36% [at 15.8 µM].
Turning to `NNc1nc(-c2ccc([N+](=O)[O-])cc2)cs1`, the Potency result is “inactive”.
On the same count and under the same terms, as for `COc1ccc(C(=O)/C(Br)=C\C(=O)O)cc1`, the entry is “inactive”.
Same read-out and setting: as for `CC(C)=CCOc1ccc(/C=C/C(=O)c2ccc(OCC=C(C)C)cc2OCC(=O)O)cc1`, the entry is “inactive”.
